Compound activity deposited in PubChem by National Center for Advancing Translational Sciences (NCATS).
The list is not random: actives were taken first. Their share in the collection is about 7.5%.
NPC1 prom act = activators of NPC1 promoter | Huh7 NPC1 promoter luciferase reporter, 24 h | Potency, µM (series often up to 9.22 µM), inactives show at the top dose activation, hits mostly activators | actives 2.4% (n = 320,000); also: % of control where 0% means no effect; nearly all actives have a fitted effect of over 60% in size
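Huh7 cells stably carrying NPC1 promoter–luciferase, plated in Opti-MEM with 10% FBS for 2 h, were exposed to compound in DMSO for 24 h at 37 °C; luciferase reagent was added for 10 min and luminescence read.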
SMN2 splice enh = enhancers of SMN2 splice variant expression; actives 2.8% (n = 210,000); Potency, µM (highest dose often 46.1 µM), for the others: top-dose activity change, positive = activation, hits mostly activators; HEK293 SMN2-luciferase splicing reporter, luminescence, 30-36 h; AID 1458; also: % of control where 0% means no effect; nearly all actives have a fitted effect of over 55% in size
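qHTS luciferase splicing reporter: luminescence rises when SMN2 exon 7 is included in transfected HEK293 cells. Compound exposure lasted 30-36 h at 37C, with 4.5 mM final sodium butyrate as control, followed by a ONE-Glo read.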
Rab9 promoter act = activates the Rab9 promoter. Huh7 Rab9 promoter-luciferase reporter, luminescence, 24 h. Potency, µM (highest dose often 9.22 µM), without a hit: at the top dose activation, negative = inhibition, actives largely listed as activators. actives 2.8% (n = 320,000); also: % of control where 0% means no effect; nearly all actives have a fitted effect of over 60% in size
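Steps: seed 1500 Huh7 Rab9-luc cells per well, rest 2 h at 37 °C; add compound in DMSO; incubate 24 h; add luciferase reagent, 10 min ambient; read luminescence.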
ELG1 genotoxic = inducers of genotoxicity in HEK293T ELG1-luciferase cells; Potency, µM (doses to about 46 µM), for inactives: at the highest dose activity change, positive = activation, usual class: activators; actives 1.3% (n = 330,000); HEK293T ELG1-luciferase reporter, luminescence, 16 h; also: % of control where 0% means no effect; nearly all actives have a fitted effect of over 60% in size
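16 hr compound incubation (37 °C, 5% CO2) of HEK293T cells carrying luciferase-tagged ELG1; luciferase then measured by ONE-Glo luminescence after 30 min at RT.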
FLuc modulator = inhibits or activates purified firefly luciferase, miR-21 counter-screen. actives 6.9% (n = 360,000). purified FLuc, Km substrates, luminescence inhibition. Potency, µM (highest dose often 57.5 µM), for the others: at the top dose activity change, negative = inhibition, most hits filed as inhibitors. P08659;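 also: plate controls were vehicle for no effect and reference inhibitor for full effect; nearly all actives have a fitted effect of over 55% in size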
Target sequence (P08659 whole entry, looked up): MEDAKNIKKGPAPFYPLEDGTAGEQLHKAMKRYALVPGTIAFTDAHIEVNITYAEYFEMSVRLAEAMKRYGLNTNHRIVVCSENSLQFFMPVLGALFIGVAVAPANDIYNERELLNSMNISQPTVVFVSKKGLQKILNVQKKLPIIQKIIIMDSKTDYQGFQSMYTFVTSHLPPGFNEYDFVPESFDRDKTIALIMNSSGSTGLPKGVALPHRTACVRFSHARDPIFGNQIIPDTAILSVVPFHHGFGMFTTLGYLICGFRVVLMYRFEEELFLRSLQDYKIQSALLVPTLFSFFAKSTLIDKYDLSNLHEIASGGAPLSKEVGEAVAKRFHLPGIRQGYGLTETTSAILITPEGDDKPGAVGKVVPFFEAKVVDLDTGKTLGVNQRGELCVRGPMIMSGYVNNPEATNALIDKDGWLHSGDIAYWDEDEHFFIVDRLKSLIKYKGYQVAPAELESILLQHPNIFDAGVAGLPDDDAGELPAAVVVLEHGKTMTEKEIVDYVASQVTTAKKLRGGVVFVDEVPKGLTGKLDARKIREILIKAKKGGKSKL
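Purified P. pyralis luciferase (10nM final) with 10uM D-luciferin and 10uM ATP (Km levels) in 50mM Tris acetate pH 7.5, 10mM Mg acetate, 0.01% Tween-20, 0.05% BSA; qHTS 6-point titration, ~60 µM downward; luminescence read.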
* hit, by the source's call; ? = inconclusive; . = no result shown; [ ] = another dose, or the depositor's remark. Calls follow the shape of the dose curve; as a rule, active = well fitted curve in the direction sought with a large enough effect; inconclusive = small, poorly fitted or top-dose-only effect, or another doubt; inactive = no such curve, though single readings can be large; an effect the other way counts as inactive or inconclusive. Potency is read from the fitted curve at half-maximal effect.

SMILES	NPC1 prom act	SMN2 splice enh	Rab9 promoter act	ELG1 genotoxic	FLuc modulator
Cc1cccc(C(=O)Nc2sc3c(c2C(=O)N2CCCCC2)CCC(C)C3)c1 (centres undefined)	.	-11.3%	.	.	?
COc1ccccc1-n1cnnc1SCC(=O)c1cc(C)n(Cc2cccs2)c1C	16.1%	0.8%	13.4%	13.6%	19µM*
COc1ccccc1C(=O)NNC(=O)c1cccc(O)c1	?	.	?	?	12µM*
Cn1c(=O)c2c(nc(-n3ccnc3)n2Cc2ccc([N+](=O)[O-])cc2)n(C)c1=O	-3.3%	?	-3.8%	-1.0%	0.0%
O=C(CNC(=O)c1ccc(Cl)cc1Cl)NCC1CCCO1 (centres undefined)	11.1%	.	12.3%	2.2%	23.9µM*
Cc1ccc(Nc2cc(C)nc(-n3nc(C)cc3C)n2)cc1	.	.	.	.	-18.0%
CCOC(=O)C1CCN(C(=O)Cn2nc(C)n3c(cc4c(OC)cccc43)c2=O)CC1	.	-7.1%	.	.	-5.6%
Cc1[nH]c2ccccc2c1C(=O)/C=C\c1ccccc1Cl	?	?	?	?	6.01µM*
COc1ccccc1N1CCN(C(=O)CSc2nc3ccccc3nc2Cc2ccccc2)CC1	.	.	.	.	-1.4%
Cc1c(O)nc2sc3ccccc3n2c1=O	0.3%	.	0.5%	-1.6%	-4.8%
O=C(NCCc1ccccc1)c1noc2c1CCCCC2	2.51µM*	?	3.55µM*	?	8.49µM*
COC(=O)[C@@H]1C[C@@]2(O)[C@@H](O)[C@@H](O)[C@@H](O)C[C@H]2N1Cc1ccc(C(C)(C)C)cc1	.	-19.5%	.	.	.
CCOC(=O)c1c(C)[nH]c(C(=O)CSc2nccc(C)n2)c1C	2.82µM*	8.91µM*	2.82µM*	?	?
Cc1nc2ccc3nc(NC(=O)c4ccc5c(c4)OCCO5)sc3c2s1	13.5%	-2.4%	19.1%	2.9%	?
Cc1nn(C)c(C(=O)Nc2ccc3c(c2)OCO3)c1[N+](=O)[O-]	1.8%	.	-5.6%	3.4%	?
COc1cccc(NC(=O)n2ncc3c(C)cccc32)c1	0.0891µM*	.	0.316µM*	1.64µM*	0.169µM*
COC(=O)c1ccc(N2CCN(C)CC2)c(NC(=O)COc2ccccc2Cl)c1	7.9%	.	4.2%	-10.4%	-0.8%
N=C1S/C(=C\c2ccco2)C(=O)N1c1nccs1	?	-36.3%	?	?	10.7µM*
Cc1cc(/C=N/NC(=O)c2cccs2)c(C)n1-c1ccccc1	0.631µM*	?	0.794µM*	?	0.0849µM*
CCOC(=O)c1c(C)oc2c1c(C=NCc1ccccn1)c(O)c1ccccc12	-4.2%	-66.1%	-5.5%	-22.5%	?
Cc1cccc(C(=O)N/N=C/c2ccc[nH]2)c1	5.3%	9.3%	-0.2%	12.8%	?
CCOc1cc(/C=N/Nc2nc(N3CCCC3)nc(N3CCCC3)n2)ccc1O	-4.7%	-9.3%	0.5%	-2.1%	-14.9%
CC(=O)Nc1ccc(NC(=O)c2ccc3c(c2)CCN3S(C)(=O)=O)cc1	-1.6%	.	-10.6%	-1.7%	-1.4%
Fc1ccc(-c2csc(Nc3ccccn3)n2)cc1	3.55µM*	.	3.16µM*	2.06µM*	1.51µM*
Cc1nc(-c2ccc3c(c2)OCCCO3)cs1	1.78µM*	.	1.58µM*	?	7.57µM*
SMILES	NPC1 prom act	SMN2 splice enh	Rab9 promoter act	ELG1 genotoxic	FLuc modulator
COc1ccc(-c2cc(-c3ccc(OC)cc3)[nH]n2)cc1	2.82µM*	9.6%	?	?	8.49µM*
O=C(Nc1ccc(N2CCOCC2)cc1)c1cnccn1	?	.	0.316µM*	?	1.9µM*
COc1ccc(-n2nc(C(=O)NCC(=O)O)c3ccccc3c2=O)cc1	1.7%	.	-2.5%	0.4%	1.5%
N#C/C(=C\c1c(N2CCC(C(N)=O)CC2)nc2ccccn2c1=O)C(=O)NCc1ccco1	-3.2%	5.4%	-2.2%	0.7%	0.2%
Cc1cc(C)c(S(=O)(=O)N2CCCOC2CNC(=O)C(=O)NCc2ccncc2)c(C)c1 (centres undefined)	0.5%	-7.1%	-6.0%	-0.3%	-1.7%
CC(C)(C)n1ncc2c(=O)n(CC(=O)c3ccccc3)cnc21	?	12.6µM*	4.47µM*	15.1%	23.9µM*
COc1cccc(C2C(C(=O)c3ccc(C)o3)=C(O)C(=O)N2CCN2CCOCC2)c1 (centres undefined)	0.8%	.	9.5%	-7.5%	-2.2%
Cc1cccc(-c2cc3nc(C)cc(NCCCn4ccnc4)n3n2)c1	1.7%	-12.7%	-7.6%	?	15.1µM*
CCC(=O)Nc1cccc(C(=O)c2ccccc2)c1	-0.2%	3.1%	1.7%	10.2%	-7.6%
C1CCC(c2nn3c(-c4n[nH]c5c4CCC5)nnc3s2)CC1	-0.5%	.	-2.3%	1.6%	-9.5%
O=C(N/N=C/c1ccc(N2CCOCC2)cc1)c1ccncc1	1.7%	.	-7.3%	-0.2%	?
COC(=O)C1SCC2C(=O)N(Cc3ccc(F)cc3)CC(=O)N21 (centres undefined)	0.1%	7.6%	-2.4%	-4.4%	-0.9%
O=C(NC1CCCCCC1)c1ccc2c(=O)n3c(nc2c1)CCCCC3	2.82µM*	12.6µM*	2µM*	3.55µM*	8.49µM*
COC(=O)c1ccccc1NC(=O)c1noc2c1CCC2	-2.2%	-2.1%	-1.3%	12.9%	-4.8%
O=C(O)C(Cc1ccccc1)N1C(=O)/C(=C/C=C/c2ccco2)SC1=S (centres undefined)	0.8%	.	-0.7%	1.3%	?
NC(N)=NC(=O)c1nc(Cl)c(N2CCCCCC2)nc1N	?	8.2%	?	16.4µM*	4.26µM*
O=C1NC(=O)/C(=C\c2ccc(Oc3cnccn3)cc2)S1	?	?	2.82µM*	?	13.5µM*
COc1ccc([C@@H]2[C@@H](C(=O)C(C)(C)C)N3N=Cc4ccccc4[C@@H]3C23C(=O)OC(C)(C)OC3=O)cc1OC	-2.3%	13.9%	6.9%	0.4%	1.8%
O=C(NNC(=O)c1cc(-c2cccnc2)nc2ccccc12)Nc1ccc(Cl)cc1	12.8%	-2.7%	26.5%	-7.8%	23.9µM*
CC1CCCCN1C(=O)CSc1ccc(-c2ccc(F)cc2)nn1 (centres undefined)	17.3%	23.6%	27.5%	21.2%	?
CCN(CC)C(=O)Oc1ccc2c(=O)c(-c3ccccc3)coc2c1	1.58µM*	?	3.55µM*	?	6.01µM*
CCCn1c(C)cc(C(=O)CSc2nc3nc(C)cc(C)n3n2)c1C	-1.1%	-18.3%	-0.4%	-0.4%	21.3µM*
COc1ccc(C(=O)CSc2ccc(-c3ccc(C)cc3)nn2)cc1	20.7%	14.1µM*	20.2%	5.6%	10.7µM*
c1cncc(-c2nc(-c3ccco3)cs2)c1	18.2%	?	22.1%	29.3%	?
Cc1ccc(S(=O)(=O)N/N=C\c2ccc3c(c2)OCO3)cc1	-4.6%	8.7%	4.8%	2.1%	15.1µM*
CCCCNc1c(-c2cccc(SC(C)CC)c2)nc2ccc(Cl)cn12 (centres undefined)	.	.	.	-1.9%	.
O=C(Cc1ccc(Br)cc1)Nc1ncc([N+](=O)[O-])s1	?	.	?	-2.8%	?
C=CCn1c(SCC(N)=O)nc2scc(-c3ccc(C)o3)c2c1=O	?	.	2.51µM*	?	4.78µM*
Cc1csc2cc(-c3cccc([N+](=O)[O-])c3)c(-c3cccc([N+](=O)[O-])c3)c[n+]12	0.8%	-5.4%	1.3%	-0.6%	1.3%
C[C@@H]1O[C@H](O[C@@H]2[C@H](C)O[C@H](O[C@@H]3[C@H](C)O[C@H](O[C@H]4CC[C@]5(C)[C@@H](CC[C@@H]6[C@H]5C[C@@H](O)[C@]5(C)[C@@H](C7=CC(=O)OC7)CC[C@]65O)C4)C[C@@H]3O)C[C@@H]2O)C[C@H](O)[C@@H]1O	.	-81.8%[20.6 µM]	.	.	.
